Source: PubChem BioAssay (National Center for Advancing Translational Sciences (NCATS))
HT1080 IDH1KD tx = HT-1080 IDH1 knockdown cell toxicity (counter line) | HT-1080 IDH1 knockdown viability, ATP luminescence, 48 h | Potency, µM (doses to about 46.1 µM), for the others: at the top dose activity, negative = toxicity, hits mostly cytotoxic | 2% of 360,000 active;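 further: potency means the concentration at half of the fitted maximal effect; 0% = DMSO wells and -100% = cell-free medium wells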
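In this qHTS, HT-1080 cells depleted of IDH1 are exposed for 48 h at 37 °C to compound titrations. Toxicity is scored from CellTiter-Glo luminescence, with DMSO as full viability and medium alone as none.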
TDP1 cell noCPT = qHTS for Inhibitors of human tyrosyl-DNA phosphodiesterase 1 (TDP1): qHTS in cells in absence of CPT | DT40 Tdp1-/- hTDP1 cells, no CPT, ATP luminescence, 48 h | Potency, µM (doses to about 46.2 µM), without a hit: top-dose activity change, negative = growth inhibition, most hits filed as inhibitors | 15% of 420,000 active; further: potency means the concentration at half of the fitted maximal effect; nearly all actives have a fitted effect of over 55% in size
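Readout: luminescence from CellTiter-Glo after 30 min in the dark at RT. Cells: DT40 Tdp1-/- with stable hTDP1, 400/well. Exposure: compounds alone, ≥48 hr, 37 °C.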
IL-1B inflam inh = inhibitors of inflammasome signaling (IL-1 beta secretion); THP-1 LPS/ATP IL-1B secretion, AlphaLISA, 16 h; stronger effect = lower value; activity change, % at 57.5 µM; 4.7% of 360,000 active; AID 743279; in the data active means activity change below about -50%; inconclusive means mostly about -30% to -49%
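Secreted IL-1B measured by AlphaLISA bead assay after 16 h compound exposure of THP-1 cells; compounds (final up to 57.5 uM) added 1 h before LPS (250 ng/mL) and ATP (1.25 mM) stimulation; lower signal means less secretion.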
TDP1 cell CPT = DT40-hTDP1 cell growth loss with CPT; AID 686979; 12% of 420,000 active; Potency, µM (top dose mostly 46.2 µM), inactives show at the top dose activity change, negative = growth inhibition, most hits filed as inhibitors; chicken DT40 Tdp1-/-;hTDP1 cells + 20 nM CPT, ATP luminescence, 48 h; further: potency means the concentration at half of the fitted maximal effect; nearly all actives have a fitted effect of over 55% in size
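Chicken DT40 Tdp1-/- cells complemented with human TDP1, 400 cells/well, exposed to compounds plus 20 nM camptothecin for at least 48 h at 37 C; viability read as ATP content by CellTiter-Glo luminescence.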
HT1080-NT tox = kills 2HG-producing HT-1080-NT fibrosarcoma cells; HT-1080-NT fibrosarcoma viability, CellTiter-Glo ATP luminescence, 48 h; Potency, µM (top dose mostly 46.1 µM), for the others: at the highest dose activity, negative = less viability, most hits filed as cytotoxic; 1.6% of 360,000 active;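 further: NT is the 2HG producing partner of a matched IDH1 knockdown line; potency means the concentration at half of the fitted maximal effect; 0% = DMSO-treated cells and -100% = media-only wells without cells; nearly all actives have a fitted effect of over 55% in size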
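HT-1080-NT fibrosarcoma cells (2HG-overproducing), 750 cells/well in RPMI with 5% FBS, dosed after 2 h and incubated 48 h at 37C. CellTiter-Glo luminescence normalized to DMSO and no-cell wells; concentration-response curves fitted and classed.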
* hit, by the source's call. The list is not random: actives were taken first. Their share in the collection is about 19%. Unless noted, the call rests on the fitted dose curve; in most records, active means well fitted curve in the direction sought with a large enough effect; inconclusive means small, poorly fitted or top-dose-only effect, or another doubt; inactive means no such curve, though single readings can be large; an effect the other way counts as inactive or inconclusive. Unless noted, on the % scale 0 is the no-effect control and ±100 the full control effect.

How did CCOC(=O)C1CCN(C(=O)c2sc3nc(-c4ccc(F)cc4)cn3c2C)CC1 do in these assays?
HT1080 IDH1KD tx: -3%; TDP1 cell noCPT: inconclusive; IL-1B inflam inh: 1; TDP1 cell CPT: -30%; HT1080-NT tox: -1%

Results for Cc1ccc(C(=O)NC(=C(Cl)Cl)S(=O)(=O)c2ccc(C)cc2)cc1 ?
HT1080 IDH1KD tx: inconclusive; TDP1 cell noCPT: inconclusive; IL-1B inflam inh: -104*; TDP1 cell CPT: inconclusive; HT1080-NT tox: inconclusive

What do the screens show for `Cn1c(SCC(=O)Nc2ccccc2Br)nnc1-c1cnccn1`?
HT1080 IDH1KD tx: 9%; TDP1 cell noCPT: 18%; IL-1B inflam inh: -29; TDP1 cell CPT: -2%; HT1080-NT tox: 5%

How did CCOc1ccc(CCNC(=O)c2ccc(-c3nc(CSc4ccc(C)cc4)c(C)o3)cc2)cc1 do in these assays?
TDP1 cell noCPT: -5%; TDP1 cell CPT: -2%

How did Clc1ccc2nccnc2c1 do in these assays?
TDP1 cell noCPT: 0.79µM*; TDP1 cell CPT: 1µM*

Results for CCc1nc2ccc(C(=O)NCCCN3CCCC3=O)cn2c1N(CC)C(=O)NCCc1ccccc1 ?
HT1080 IDH1KD tx: 4%; TDP1 cell noCPT: -4%; IL-1B inflam inh: -19; TDP1 cell CPT: -16%; HT1080-NT tox: -5%

What do the screens show for `Cc1ccc(NC(=O)NCCOCCn2c(=O)oc3ccccc32)c(C)c1`?
TDP1 cell noCPT: 5.8µM*; TDP1 cell CPT: 4.6µM*

What do the screens show for `Clc1ccc(CSc2nc(NCCc3ccccc3)c3ccccc3n2)cc1`?
TDP1 cell noCPT: 6.5µM*; TDP1 cell CPT: 9.2µM*

What do the screens show for `COc1ccc(C)cc1NC(=O)NNC(=O)C1CCC(C(C)(C)C)CC1` (centres undefined)?
HT1080 IDH1KD tx: -14%; TDP1 cell noCPT: inconclusive; IL-1B inflam inh: -21; TDP1 cell CPT: inconclusive; HT1080-NT tox: 8%

What do the screens show for `COc1ccccc1Oc1ccc(NC(=O)c2ccccc2C)cc1`?
HT1080 IDH1KD tx: 0%; TDP1 cell noCPT: 23µM*; IL-1B inflam inh: -29; TDP1 cell CPT: inconclusive; HT1080-NT tox: -10%

Results for CNCCCCOc1ccccc1-c1ccccc1 ?
HT1080 IDH1KD tx: inconclusive; TDP1 cell noCPT: inconclusive; IL-1B inflam inh: inconclusive; TDP1 cell CPT: 26µM*; HT1080-NT tox: -19%

Results for Cc1ccccc1CN1C(=O)c2ccccc2S(=O)(=O)c2ccc(C(=O)OCC3CCCO3)cc21 (centres undefined) ?
TDP1 cell noCPT: -20%; TDP1 cell CPT: -7%

How did COc1ccccc1N(CC(=O)N1CCCC1)S(=O)(=O)c1ccc(C)cc1 do in these assays?
HT1080 IDH1KD tx: 15%; TDP1 cell noCPT: -23%; IL-1B inflam inh: -17; TDP1 cell CPT: -2%; HT1080-NT tox: 3%

Results for CC(C)C(=O)N1CCN(c2cc(N3CCN(C)CC3)c(F)cc2[N+](=O)[O-])CC1 ?
HT1080 IDH1KD tx: 2%; TDP1 cell noCPT: -1%; IL-1B inflam inh: -12; TDP1 cell CPT: 1%; HT1080-NT tox: 7%

Results for Cc1ccc(-c2cnc(SCC(=O)N3CCCc4ccccc43)n2C)cc1 ?
HT1080 IDH1KD tx: -10%; TDP1 cell noCPT: -20%; IL-1B inflam inh: -50*; TDP1 cell CPT: -24%; HT1080-NT tox: -23%

How did C[C@@H](C(=O)Nc1ccc2ccccc2c1)[C@@H]1C[C@@]1(C)[C@@H](NC(=O)OCc1ccccc1)c1ccccc1 do in these assays?
HT1080 IDH1KD tx: 1%; TDP1 cell noCPT: 16µM*; IL-1B inflam inh: -18; TDP1 cell CPT: inconclusive; HT1080-NT tox: 5%

Results for CC(=O)c1ccc(NC(=O)CCc2c(C)nn(-c3ccc4nnc(C)n4n3)c2C)cc1 ?
TDP1 cell noCPT: -13%; TDP1 cell CPT: 1%

How did CCOc1ccc(CCNC(=O)c2cc(=O)[nH]c3ccc(S(=O)(=O)N4CCCCC4)cc23)cc1OCC do in these assays?
TDP1 cell noCPT: -5%; TDP1 cell CPT: -1%

What do the screens show for `COc1ccccc1C(=O)c1c(N)c(-c2nc(-c3ccccc3)cs2)c2ccccn12`?
TDP1 cell noCPT: 21µM*; TDP1 cell CPT: 18µM*

Results for COc1cccc(/C=N/NC(=O)c2ccoc2C)c1 ?
HT1080 IDH1KD tx: -16%; TDP1 cell noCPT: -23%; IL-1B inflam inh: -9; TDP1 cell CPT: -4%; HT1080-NT tox: -4%

What do the screens show for `S=C1NC(c2ccccc2)=CC(c2ccccc2)N1` (centres undefined)?
HT1080 IDH1KD tx: -5%; TDP1 cell noCPT: 29µM*; IL-1B inflam inh: -12; TDP1 cell CPT: inconclusive; HT1080-NT tox: 3%

What do the screens show for `Cc1ccc(CN2CCN(C3CCN(C(=O)c4ccc(C)cc4)CC3)C(=O)C2=O)cc1`?
TDP1 cell noCPT: 3%; TDP1 cell CPT: 11%

Results for CN(C)c1ccc(C(=O)N2CCN(c3cc(C(F)(F)F)nc4ccccc34)CC2)cc1 ?
HT1080 IDH1KD tx: -15%; TDP1 cell noCPT: inconclusive; IL-1B inflam inh: -55*; TDP1 cell CPT: inconclusive; HT1080-NT tox: -7%

How did Cc1ccc2[nH]cc(C(=O)CCl)c2c1 do in these assays?
HT1080 IDH1KD tx: 21µM*; TDP1 cell noCPT: 4.1µM*; IL-1B inflam inh: -101*; TDP1 cell CPT: 2.6µM*; HT1080-NT tox: 16µM*
